Giardia FBPA inh = qHTS Assay for Inhibitors of Fructose-1,6-bisphosphate Aldolase from Giardia Lamblia. Potency, µM (series often up to 59.6 µM), for the others: at the top dose activity, negative = inhibition, usual class: inhibitors. purified Giardia FBPA. AID 2451, 2010. 290,000 compounds, 0.71% hits; also: % is scaled to controls: 0 for no effect and ±100 for the full control effect; nearly all actives have a fitted effect of over 55% in size
Target sequence (A8B2U2 whole entry, looked up): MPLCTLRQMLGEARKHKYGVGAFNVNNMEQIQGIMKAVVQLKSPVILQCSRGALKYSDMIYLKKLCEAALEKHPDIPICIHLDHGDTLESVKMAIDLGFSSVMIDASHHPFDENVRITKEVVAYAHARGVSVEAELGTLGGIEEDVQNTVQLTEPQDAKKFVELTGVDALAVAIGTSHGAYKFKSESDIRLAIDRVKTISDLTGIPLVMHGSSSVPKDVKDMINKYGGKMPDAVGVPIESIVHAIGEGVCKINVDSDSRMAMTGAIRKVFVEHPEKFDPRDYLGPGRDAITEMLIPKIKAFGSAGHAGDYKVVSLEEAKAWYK
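40 nM FBPA preincubated 10 min at RT with compound (up to 57.5 uM final), then substrate plus GAPDH/TPI/NAD/arsenate coupling and diaphorase/resazurin added. Fluorescence read after 20 min at RT, 525/598 nm.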
Sm TGR block = qHTS Assay for the Inhibitors of Schistosoma Mansoni Peroxiredoxins. Schistosoma mansoni thioredoxin glutathione reductase (TGR), Q962Y6. AID 485364, 2010. 360,000 compounds, 3% hits. Potency, µM (series often up to 114 µM), without a hit: at the highest dose activity change, negative = inhibition, hits mostly inhibitors. purified TGR, DTNB reduction, TNB absorbance 405 nm; also: % is scaled to controls: 0 for no effect and ±100 for the full control effect; nearly all actives have a fitted effect of over 60% in size
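First, TGR (20 nM dispensed) and NADPH were mixed with compound. Second, a 15 min room-temperature incubation followed. Third, further NADPH and then DTNB were added to start the reaction. Finally, TNB absorbance was monitored kinetically.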
TbPYK inhibitor = qHTS of Trypanosoma Brucei Inhibitors | TbPYK enzyme, Kinase-Glo Plus ATP luminescence, 45 min | Potency, µM (series often up to 76.8 µM), without a hit: at the highest dose activity, negative = inhibition, most hits filed as inhibitors | 410,000 compounds, 0.12% hits | AID 624173, 2012; also: % is scaled to controls: 0 for no effect and ±100 for the full control effect; nearly all actives have a fitted effect of over 50% in size
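ADP (130 uM final) triggers the TbPYK reaction after compound addition; incubation is 45 min at room temperature. Kinase-Glo Plus is then added and luminescence imaged. Normalized data are fitted to concentration-effect curves.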
NS1 function inh = qHTS Assay for Inhibitors of Influenza NS1 Protein Function. Potency, µM (doses to about 46.1 µM), for the others: at the top dose activity, positive = more growth. 270,000 compounds, 0.4% hits. AID 2326, 2010; calls by dose curve; also: actives are rising curves; nearly all actives have a fitted effect of over 50% in size
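Read-out: OD600 growth recovery of NS1-expressing budding yeast. Cells grown overnight at 30C in -URA glucose medium, washed, resuspended and diluted 1:100 in 2% galactose assay medium, pH 6.0. Same strain lacking NS1 served as positive control.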
RE007 growth inh = qHTS Assay for Inhibitors of the HIV-1 protein Vpr | 360,000 compounds, 0.21% hits | Potency, µM (highest dose often 92.2 µM), for the others: at the top dose activity change, negative = less growth, hits mostly inhibitors | S. pombe RE007 Vpr strain, BacTiter-Glo ATP luminescence, 24 h; active = well fitted falling curve with a large enough effect; inconclusive = small, poorly fitted or top-dose-only effect; inactive = no such curve, though single readings can be large or run the other way; also: % is scaled to controls: 0 for no effect and ±100 for the full control effect; nearly all actives have a fitted effect of over 50% in size
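Fission yeast RE007 carrying one integrated HIV-1 vpr copy, seeded at OD 0.01 in PMG+AL medium with 23 nL pinned compound. Grown 24 h at 30 degrees; viability read by BacTiter-Glo luminescence after 5 min.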
LmPK inh = qHTS Assay for Inhibitors of Leishmania Mexicana Pyruvate Kinase (LmPK); Potency, µM (series often up to 57.5 µM), inactives show at the top dose activity change, negative = inhibition, hits mostly inhibitors; Q27686; 290,000 compounds, 0.37% hits; purified LmPK, Kinase-Glo ATP luminescence, 1 h; also: % is scaled to controls: 0 for no effect and ±100 for the full control effect
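Pyruvate kinase activity monitored as ATP production (luciferase luminescence). Conditions: 0.1 nM enzyme, 0.5 mM PEP, 0.1 mM ADP, 1 h, RT; normalized against uninhibited and no-enzyme wells.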
The depositor's hits bear a star; ? = inconclusive; · = no result shown; ! = not confirmed by another sample; [ ] = dose if it differs, or a comment. Hits are enriched below; roughly 3.5% of the tested compounds scored in any of these assays. Unless noted, calls follow the shape of the dose curve; as a rule, active = well fitted curve in the direction sought with a large enough effect; inconclusive = small, poorly fitted or top-dose-only effect, or another doubt; inactive = no such curve, though single readings can be large; an effect the other way counts as inactive or inconclusive. Potency is read from the fitted curve at half-maximal effect.

SMILES	Giardia FBPA inh	Sm TGR block	TbPYK inhibitor	NS1 function inh	RE007 growth inh	LmPK inh
Cc1cccc(C)c1NC(=O)C(=O)NCC(c1cccnc1)N1CCc2ccccc21 (stereo not drawn)	·	0%	-12%	·	·	·
N[C@@H](C(=O)N[C@@H]1C(=O)N2C(C(=O)O)=C(Cl)CS[C@H]12)c1ccccc1	20µM*!	-22%	-9%	4%	-1%	4%
Cc1cccc(-c2nc(C)c(CCNC(=O)C(=O)Nc3cccc(Cl)c3C)s2)c1	·	-14%	-5%	·	·	·
Cc1ccc2ncccc2c1NS(=O)(=O)c1ccccc1	-2%	-26%	1%	-3%	4%	4%
O=C(O)/C=C(/CC(=O)O)C(=O)O	·	·	-2%	·	·	·
Cc1ccc2c(c1)c1c3n2CCN(C(=O)CCl)C3CCC1 (stereo not drawn)	-20%	22µM*	0%	-25%	8%	0%
Cc1ccc(CS(=O)(=O)Cc2ccc(C(=O)N3CCC4(CC3)OCCO4)o2)cc1	0%	45µM*	0%	-4%	17%	-5%
COc1ccc(CNC(=O)Cn2nnc(-c3ccc(C(F)(F)F)cc3)n2)cc1	·	12%	8%	·	·	·
Cc1ccsc1-c1n[nH]c(=S)n1CC(C)C	-11%	5%	?	5%	13%	14µM*
CCN1/C(=C2\C(=O)N(C)C(=S)N2C)C=Cc2cc(C)ccc21	-9%	5%	-25%	-37%	-19%	16µM*
Cc1cccc(N2CCN(C(=O)CN3C(=O)COc4ccc(S(=O)(=O)N5CCCCCC5)cc43)CC2)c1C	·	-4%	2%	·	·	·
Cn1nnc(NC(=S)NC(=O)c2ccco2)n1	1.3µM*	?	-27%	19%	-7%	-1%
Cc1ccc(Cl)cc1NC(=O)Cn1nc2c(cc1=O)CC(C)CC2 (stereo not drawn)	·	48%	-5%	·	·	·
Cc1ccc2cc(CN(Cc3nnnn3Cc3ccco3)CC3CCCO3)c(=O)[nH]c2c1C (stereo not drawn)	-23%	18µM*	-13%	-7%	9%	11%
COc1ccccc1-c1nc(S(=O)(=O)c2ccc(Cl)cc2)c(N(C)C)o1	-22%	?	13%	7%	2%	-3%
Cc1nc2c3ccccc3nc(NNC(=O)CCC(=O)N3CCN(c4cc(Cl)ccc4C)CC3)n2n1	·	-3%	-5%	·	·	·
Cn1c(-c2ccccc2)cnc1SCC(=O)NCc1ccco1	-1%	40µM*	3%	-7%	5%	0%
COC(=O)Cc1[nH]n(-c2nc3ccccc3s2)c(=O)c1C(C)=Nc1ccc(C)cc1	-9%	-8%[57.1 µM]	-5%	2%	?	0%
Cc1ccc(S(=O)(=O)Nc2nc3ccccc3nc2NCc2ccco2)cc1	-16%	13µM*	-5%	-41%	-2%	3%
CC(=O)N1C(=O)/C(=C2\SC(=S)N(NS(=O)(=O)c3ccc(C)cc3)C2=O)c2ccccc21	-17%	2.5µM*	-6%	2%	-5%	2%
CC(/C=N/N1CCN(c2ccccc2)CC1)=C\c1ccccc1	-1%	7%	5%	-2%	4%	-17%
Cc1cccc(CNC(=O)c2cccc(NC(=O)N3CCSc4ncccc43)c2)c1	·	33%	2%[15.4 µM]	·	·	·
CCC(C)n1c(=O)c2sccc2n2c(CCCC(=O)N3CCC(C(N)=O)CC3)nnc12 (stereo not drawn)	·	7.1µM*	5%	14%	15%	1%
O=C(Nc1cccc(OCc2cc(=O)n3ccccc3n2)c1)Nc1cccc(C(F)(F)F)c1	·	7%	-9%	·	·	·
CCOc1ccc(CNC(=O)CCS(=O)(=O)c2cc3c(cc2Cl)NC(=O)CO3)cc1OC	·	-1%	-1%	·	·	·
SMILES	Giardia FBPA inh	Sm TGR block	TbPYK inhibitor	NS1 function inh	RE007 growth inh	LmPK inh
CC(C)N(CCNS(=O)(=O)c1ccc(Cl)cc1)C(C)C	-3%	0%	·	1%	7%[3.69 µM]	0%
CCOc1ccc(CC(=O)Nc2c(C(=O)c3ccc(F)cc3)oc3ccc(Cl)cc23)cc1OCC	·	0%	-2%	·	·	·
COc1cc2c(cc1/C=C/[N+](=O)[O-])OCO2	3%	33%	-7%	·	14µM*	-5%
COc1ccc([C@@H](Nc2ccccn2)c2cc(C(C)(C)C)cc(C(C)(C)C)c2O)cc1	·	·	·	-1%	·	·
COc1ccc(-c2noc(CSc3nnc(-c4ccncc4)n3-c3ccccc3)n2)cc1	·	1%	-11%	·	·	·
CC1CCN(S(=O)(=O)c2ccc3[nH]ccc3c2)CC1	·	2%	3%	·	·	·
CCCc1nc2c(sc3nc4c(cc32)COC(C)(C)C4)c(=O)n1Cc1ccco1	-6%	35µM*	-27%	-40%	6%	-1%
O=C(N/N=C/c1ccc(N2CCOCC2)o1)c1cccc(F)c1	-28%	10µM*	?	5%	16%	-14%
O=C(Cn1ncc2c(Cl)cccc21)NCc1cccc(Br)c1	·	11%	-5%	·	·	·
C=CCNC(=S)Nc1ccc2cn[nH]c2c1	?	40µM*	3%	1%	1%	-4%
COc1ccc(-c2cc(C3CCNCC3)[nH]n2)cc1	3%	45µM*	5%	10%	9%	3%
CCN(C(=O)CSc1ncc2c(n1)-c1cc(Cl)ccc1N(Cc1ccccc1)S2(=O)=O)c1cccc(C)c1	·	1%	-8%	·	·	·
CC(=O)Nc1ccc(-n2cc(-c3ccccc3)[nH]c2=S)cc1	0%	-10%	3.2µM*	·	5%	?
Cc1cccc(S(=O)(=O)c2c(N)n(Cc3ccco3)c3nc4ccccc4nc23)c1	-2%	18µM*	-10%	-62%	0%	-3%
CCN(C(=O)c1cc2c(s1)-c1ccccc1OC2)c1cccc(C(F)(F)F)c1	·	2%	3%	·	·	·
C=CCNC(=S)NNC(=O)c1cccn(Cc2ccc(Cl)cc2Cl)c1=O	8%	6%	11µM*	3%	-4%	3%
CCCCOc1ccc(C(O)(CC)CCN2CCOCC2)cc1 (stereo not drawn)	-4%	20µM*	0%	-9%	10%	6%
CCC1CN2CCC1CC2[C@@H](NC(=S)Nc1cc(C(F)(F)F)cc(C(F)(F)F)c1)c1cccc2ccc(OC)cc12 (stereo partly drawn)	-5%	·	·	·	·	·
COc1ccc(S(=O)(=O)N2CCN(Cc3cc(OC)c(O)c(OC)c3)CC2)cc1	?	3.5µM*	-7%	-1%	-13%	-5%
COc1ccc(CNC(=O)c2ccc3c(c2)N(Cc2cccc(Cl)c2)C(=O)c2ccccc2S3)c(OC)c1	·	5%	7%	·	·	·

Assay outcomes from PubChem.
